Results reported in the supplement of paper PMC11732987, “Enantioselective OTUD7B fragment discovery through chemoproteomics screening and high-throughput optimisation” (Communications Chemistry, 2025).

Legend:
Test in all cases: log2 ratio of Biotin-Ahx-Ub-VS probe labelling (fragment/DMSO); higher = less target engagement (more negative = stronger competition), active = hit call of the paper (q ≤ 0.05, log2 ratio ≤ -1)
Settings in all cases: compound concentration: 200 uM; treatment time: 3 h
[1] = biological target: T1, ALG13 (UniProt Q9NP73)
T1 sequence (whole entry): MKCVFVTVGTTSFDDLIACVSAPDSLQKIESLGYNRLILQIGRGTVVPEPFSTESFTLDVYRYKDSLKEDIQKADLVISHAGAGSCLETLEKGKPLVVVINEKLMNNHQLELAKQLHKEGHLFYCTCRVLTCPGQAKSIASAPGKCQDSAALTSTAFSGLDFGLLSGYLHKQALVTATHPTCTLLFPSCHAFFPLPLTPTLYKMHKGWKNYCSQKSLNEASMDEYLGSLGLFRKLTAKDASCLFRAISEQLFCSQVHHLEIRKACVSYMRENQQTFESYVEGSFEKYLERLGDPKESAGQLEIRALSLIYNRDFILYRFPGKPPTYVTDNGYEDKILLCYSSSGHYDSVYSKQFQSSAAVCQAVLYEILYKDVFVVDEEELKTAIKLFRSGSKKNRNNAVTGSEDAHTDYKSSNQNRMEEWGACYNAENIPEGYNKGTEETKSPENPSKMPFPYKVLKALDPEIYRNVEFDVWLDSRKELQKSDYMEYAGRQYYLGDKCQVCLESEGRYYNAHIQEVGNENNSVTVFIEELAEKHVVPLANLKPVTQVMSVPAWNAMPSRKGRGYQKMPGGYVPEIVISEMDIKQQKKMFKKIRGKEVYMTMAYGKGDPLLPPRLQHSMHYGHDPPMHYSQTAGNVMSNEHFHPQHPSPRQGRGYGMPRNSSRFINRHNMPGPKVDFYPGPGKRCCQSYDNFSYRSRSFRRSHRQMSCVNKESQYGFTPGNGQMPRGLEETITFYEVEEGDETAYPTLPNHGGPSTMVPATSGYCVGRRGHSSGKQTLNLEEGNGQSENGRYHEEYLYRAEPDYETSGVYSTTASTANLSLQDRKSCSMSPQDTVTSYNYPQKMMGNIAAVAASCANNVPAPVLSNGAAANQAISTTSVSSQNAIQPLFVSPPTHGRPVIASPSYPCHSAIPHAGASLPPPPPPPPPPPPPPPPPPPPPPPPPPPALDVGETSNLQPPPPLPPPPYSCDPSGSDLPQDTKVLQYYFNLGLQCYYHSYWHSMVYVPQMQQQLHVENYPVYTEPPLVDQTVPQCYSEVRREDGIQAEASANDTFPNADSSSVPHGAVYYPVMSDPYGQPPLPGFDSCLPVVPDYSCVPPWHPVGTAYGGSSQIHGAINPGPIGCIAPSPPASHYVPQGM
Method in brief: (§1)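 Using Biotin-Ahx-Ub-VS at 0.5 µM final for 1 h, DUBs were labelled in HEK293T lysate (495 µg per sample) that had first been treated in triplicate with fragment at 200 µM or vehicle for 3 h. NeutrAvidin enrichment, LysC and trypsin digestion and diaPASEF LC-MS/MS followed. Spectronaut label-free quantities were global-median-normalised. Values are average log2 fragment/vehicle ratios by unpaired t-test, using proteins with ≥2 unique peptides.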

[2] = biological target: ATXN3 (UniProt P54252)
Sequence of ATXN3 (P54252 whole entry): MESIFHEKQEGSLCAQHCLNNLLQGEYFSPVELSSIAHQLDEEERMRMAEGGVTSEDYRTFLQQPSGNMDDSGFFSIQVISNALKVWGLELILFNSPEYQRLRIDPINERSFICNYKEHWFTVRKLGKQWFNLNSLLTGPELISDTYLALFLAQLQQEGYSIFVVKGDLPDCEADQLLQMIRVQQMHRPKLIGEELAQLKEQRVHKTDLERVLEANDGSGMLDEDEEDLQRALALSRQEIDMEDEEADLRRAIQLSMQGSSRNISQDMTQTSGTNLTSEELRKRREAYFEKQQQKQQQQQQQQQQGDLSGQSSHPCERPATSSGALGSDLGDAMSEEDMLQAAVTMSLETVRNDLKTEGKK
Method in brief: as §1

[3] = biological target: T2, BAP1 (UniProt Q92560)
T2 sequence (whole entry): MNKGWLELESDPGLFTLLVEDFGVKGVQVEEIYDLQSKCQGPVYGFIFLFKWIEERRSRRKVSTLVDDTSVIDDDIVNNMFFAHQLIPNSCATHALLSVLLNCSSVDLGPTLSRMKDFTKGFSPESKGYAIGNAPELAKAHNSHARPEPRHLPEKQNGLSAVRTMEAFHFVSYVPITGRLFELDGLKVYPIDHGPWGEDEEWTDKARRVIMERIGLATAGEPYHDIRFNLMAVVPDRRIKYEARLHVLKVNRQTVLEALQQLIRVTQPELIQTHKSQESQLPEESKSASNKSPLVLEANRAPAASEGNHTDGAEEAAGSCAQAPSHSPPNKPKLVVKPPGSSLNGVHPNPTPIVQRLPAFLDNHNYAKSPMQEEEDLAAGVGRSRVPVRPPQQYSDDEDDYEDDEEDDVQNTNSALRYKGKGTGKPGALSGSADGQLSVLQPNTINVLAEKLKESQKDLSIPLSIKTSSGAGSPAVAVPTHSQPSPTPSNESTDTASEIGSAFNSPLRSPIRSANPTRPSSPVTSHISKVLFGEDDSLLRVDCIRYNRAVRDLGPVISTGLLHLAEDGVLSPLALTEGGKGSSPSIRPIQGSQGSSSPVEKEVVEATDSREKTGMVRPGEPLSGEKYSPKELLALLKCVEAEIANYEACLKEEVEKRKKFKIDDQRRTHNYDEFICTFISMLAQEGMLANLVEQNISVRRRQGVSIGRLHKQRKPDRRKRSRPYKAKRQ
Method in brief: as §1

[4] = biological target: EIF3F (UniProt O00303)
Sequence of EIF3F (O00303 whole entry): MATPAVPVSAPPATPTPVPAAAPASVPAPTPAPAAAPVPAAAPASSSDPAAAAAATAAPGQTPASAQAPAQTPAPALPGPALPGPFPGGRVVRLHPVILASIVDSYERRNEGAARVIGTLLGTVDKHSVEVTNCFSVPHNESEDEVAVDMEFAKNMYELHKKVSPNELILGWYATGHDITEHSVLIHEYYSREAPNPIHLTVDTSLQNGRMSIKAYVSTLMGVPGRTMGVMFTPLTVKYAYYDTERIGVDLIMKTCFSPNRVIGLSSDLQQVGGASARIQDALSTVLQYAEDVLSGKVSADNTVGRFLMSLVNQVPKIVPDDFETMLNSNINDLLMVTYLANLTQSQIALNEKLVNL
Method in brief: as §1

[5] = biological target: EIF3H (UniProt O15372)
Sequence of EIF3H (O15372 whole entry): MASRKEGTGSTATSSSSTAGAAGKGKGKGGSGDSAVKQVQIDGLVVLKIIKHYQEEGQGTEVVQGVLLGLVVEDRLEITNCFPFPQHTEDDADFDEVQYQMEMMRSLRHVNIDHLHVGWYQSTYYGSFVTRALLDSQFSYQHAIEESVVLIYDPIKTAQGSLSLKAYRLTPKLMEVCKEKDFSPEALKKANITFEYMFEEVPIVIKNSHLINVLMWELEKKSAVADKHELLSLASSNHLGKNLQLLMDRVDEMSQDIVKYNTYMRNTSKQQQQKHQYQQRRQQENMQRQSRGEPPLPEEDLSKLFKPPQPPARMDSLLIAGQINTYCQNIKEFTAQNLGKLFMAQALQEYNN
Method in brief: as §1

[6] = biological target: T3, FAM105A (UniProt Q9NUU6)
T3 sequence (whole entry): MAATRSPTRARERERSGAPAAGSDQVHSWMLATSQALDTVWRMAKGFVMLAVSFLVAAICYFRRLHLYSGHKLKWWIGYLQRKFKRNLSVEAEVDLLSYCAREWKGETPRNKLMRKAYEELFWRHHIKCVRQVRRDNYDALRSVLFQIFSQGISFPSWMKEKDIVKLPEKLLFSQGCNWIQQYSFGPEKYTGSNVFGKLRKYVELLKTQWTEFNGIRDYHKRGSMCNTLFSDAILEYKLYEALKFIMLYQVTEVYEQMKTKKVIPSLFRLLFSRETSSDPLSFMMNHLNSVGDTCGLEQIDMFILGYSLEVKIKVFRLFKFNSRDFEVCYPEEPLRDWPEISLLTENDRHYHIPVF
Method in brief: as §1

[7] = biological target: OTUB1 (UniProt Q96FW1)
Sequence of OTUB1 (Q96FW1 whole entry): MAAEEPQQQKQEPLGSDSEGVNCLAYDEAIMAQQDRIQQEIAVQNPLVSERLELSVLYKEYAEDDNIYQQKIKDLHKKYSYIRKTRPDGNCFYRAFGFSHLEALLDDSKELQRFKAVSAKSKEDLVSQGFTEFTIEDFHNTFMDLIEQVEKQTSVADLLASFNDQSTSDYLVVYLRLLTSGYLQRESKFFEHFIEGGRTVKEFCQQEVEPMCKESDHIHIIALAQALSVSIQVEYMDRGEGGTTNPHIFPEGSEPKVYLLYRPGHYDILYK
Method in brief: as §1

[8] = biological target: T4, OTUD4 (UniProt Q01804)
T4 sequence (whole entry): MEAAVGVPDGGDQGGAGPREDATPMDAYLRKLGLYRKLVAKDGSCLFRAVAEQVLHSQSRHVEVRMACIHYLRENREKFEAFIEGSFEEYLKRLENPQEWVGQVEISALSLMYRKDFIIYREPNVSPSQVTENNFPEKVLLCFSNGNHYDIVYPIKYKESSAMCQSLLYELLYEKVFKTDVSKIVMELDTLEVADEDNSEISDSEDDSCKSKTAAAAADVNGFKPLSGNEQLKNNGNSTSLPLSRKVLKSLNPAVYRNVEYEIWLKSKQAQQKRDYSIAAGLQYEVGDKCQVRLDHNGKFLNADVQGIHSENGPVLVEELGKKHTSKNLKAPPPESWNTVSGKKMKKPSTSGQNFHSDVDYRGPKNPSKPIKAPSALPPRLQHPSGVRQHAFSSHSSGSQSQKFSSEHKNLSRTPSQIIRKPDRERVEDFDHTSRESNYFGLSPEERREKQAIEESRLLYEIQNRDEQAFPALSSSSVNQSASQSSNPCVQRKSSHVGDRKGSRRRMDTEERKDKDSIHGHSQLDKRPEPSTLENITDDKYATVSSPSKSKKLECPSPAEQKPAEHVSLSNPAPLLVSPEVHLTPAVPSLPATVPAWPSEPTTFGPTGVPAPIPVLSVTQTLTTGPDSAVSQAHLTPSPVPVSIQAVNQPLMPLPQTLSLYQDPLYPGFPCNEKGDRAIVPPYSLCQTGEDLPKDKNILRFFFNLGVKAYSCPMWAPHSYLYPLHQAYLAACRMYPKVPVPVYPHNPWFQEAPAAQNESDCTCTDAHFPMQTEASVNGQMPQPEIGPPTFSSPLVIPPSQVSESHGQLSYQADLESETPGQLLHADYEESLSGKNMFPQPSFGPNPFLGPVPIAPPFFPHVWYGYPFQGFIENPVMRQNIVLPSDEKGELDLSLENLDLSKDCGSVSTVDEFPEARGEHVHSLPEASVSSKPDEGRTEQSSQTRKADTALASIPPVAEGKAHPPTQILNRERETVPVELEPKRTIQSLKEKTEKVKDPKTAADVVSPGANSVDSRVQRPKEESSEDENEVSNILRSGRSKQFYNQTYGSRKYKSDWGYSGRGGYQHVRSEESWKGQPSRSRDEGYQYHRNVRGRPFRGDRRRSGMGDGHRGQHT
Method in brief: as §1

[9] = biological target: T5, OTUD5 (UniProt Q96G74)
T5 sequence (whole entry): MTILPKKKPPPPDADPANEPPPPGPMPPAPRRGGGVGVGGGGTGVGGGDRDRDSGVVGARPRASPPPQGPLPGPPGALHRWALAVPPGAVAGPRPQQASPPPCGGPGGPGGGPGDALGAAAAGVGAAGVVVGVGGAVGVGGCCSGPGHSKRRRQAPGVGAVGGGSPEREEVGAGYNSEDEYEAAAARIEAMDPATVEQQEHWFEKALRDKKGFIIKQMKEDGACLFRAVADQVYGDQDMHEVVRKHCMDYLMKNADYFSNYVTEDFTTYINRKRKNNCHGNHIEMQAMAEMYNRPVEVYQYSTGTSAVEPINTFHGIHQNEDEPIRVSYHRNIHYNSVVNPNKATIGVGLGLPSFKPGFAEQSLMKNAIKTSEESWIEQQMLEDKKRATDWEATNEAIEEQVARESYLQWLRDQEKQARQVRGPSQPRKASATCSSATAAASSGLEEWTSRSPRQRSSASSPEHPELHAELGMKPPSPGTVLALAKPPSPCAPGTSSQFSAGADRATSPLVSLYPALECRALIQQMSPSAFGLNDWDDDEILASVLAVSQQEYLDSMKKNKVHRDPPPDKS
Method in brief: as §1

Measured: log2 ratio of Biotin-Ahx-Ub-VS probe labelling

O=C(CCl)N1CCC(c2noc3cc(F)ccc23)CC1
active: [3] -1.19
inactive: [1] 0.141 | [2] -0.734 | [4] -0.419 | [5] 0.209 | [6] -0.1 | [7] -0.253 | [8] -0.413 | [9] -0.644
